# Results from publication PMC11006913.
# Numbering of substitutions follows the chain as printed.
# Legend:
# Test in all cases: PBM; 200 nM protein, PBS
# Conditions in all cases: dsDNA, one strand shown
# HOXB9 [1] = target: HOXB9 (Homo sapiens, UniProt P17482 171-250, T197M)
# HOXC9 [2] = target: HOXC9 (Homo sapiens, UniProt P31274 178-260, K195R)
# HOXC10 [3] = target: HOXC10 (Homo sapiens, UniProt Q9NYD6 254-340)
# HOXB9 [4] = target: HOXB9 (Homo sapiens, UniProt P17482 171-250)
# HOXC9 [5] = target: HOXC9 (Homo sapiens, UniProt P31274 178-260)
# Chain of HOXC9 (Homo sapiens, UniProt P31274 178-260) (P31274 178-260): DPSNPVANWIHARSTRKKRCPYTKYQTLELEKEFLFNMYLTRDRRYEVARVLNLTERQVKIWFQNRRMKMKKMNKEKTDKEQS
# ALX3 [6] = target: ALX3 (Homo sapiens, UniProt O95076 139-225, N203Q)
# Chain of ALX3 (Homo sapiens, UniProt O95076 139-225, N203Q) (O95076 139-225 N203Q): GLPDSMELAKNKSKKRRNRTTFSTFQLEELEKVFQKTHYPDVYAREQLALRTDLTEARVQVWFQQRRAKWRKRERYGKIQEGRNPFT
# HOXD13 [7] = target: HOXD13 (Homo sapiens, UniProt P35453 263-343, T313R)
# Chain of HOXD13 (Homo sapiens, UniProt P35453 263-343, T313R) (P35453 263-343 T313R): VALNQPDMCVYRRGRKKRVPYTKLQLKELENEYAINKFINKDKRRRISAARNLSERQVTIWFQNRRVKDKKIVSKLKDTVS
# HOXC9 [8] = target: HOXC9 (Homo sapiens, UniProt P31274 178-260, R193K)
# Chain of HOXC9 (Homo sapiens, UniProt P31274 178-260, R193K) (P31274 178-260 R193K): as the sequence (P31274 178-260) above, with R16K counted along it
# HOXD13 [9] = target: HOXD13 (Homo sapiens, UniProt P35453 263-343)
# Chain of HOXD13 (Homo sapiens, UniProt P35453 263-343) (P35453 263-343): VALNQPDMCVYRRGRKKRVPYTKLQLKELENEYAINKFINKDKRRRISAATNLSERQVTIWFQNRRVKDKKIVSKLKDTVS
# HOXC10 [10] = target: HOXC10 (Homo sapiens, UniProt Q9NYD6 254-340, K271E)
# Chain of HOXC10 (Homo sapiens, UniProt Q9NYD6 254-340, K271E) (Q9NYD6 254-340 K271E): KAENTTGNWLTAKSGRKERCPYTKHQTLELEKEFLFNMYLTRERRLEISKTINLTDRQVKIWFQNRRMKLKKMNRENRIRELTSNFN
# ALX3 [11] = target: ALX3 (Homo sapiens, UniProt O95076 139-225)
# Chain of ALX3 (Homo sapiens, UniProt O95076 139-225) (O95076 139-225): as the sequence (O95076 139-225 N203Q) above, with Q65N counted along it
# HOXD13 [12] = target: HOXD13 (Homo sapiens, UniProt P35453 263-343, T313A)
# Chain of HOXD13 (Homo sapiens, UniProt P35453 263-343, T313A) (P35453 263-343 T313A): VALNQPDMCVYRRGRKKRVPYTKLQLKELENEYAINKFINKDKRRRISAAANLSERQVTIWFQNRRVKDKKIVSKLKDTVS
# HOXB9 [13] = target: HOXB9 (Homo sapiens, UniProt P17482 171-250, R186Q)
# Chain of HOXB9 (Homo sapiens, UniProt P17482 171-250, R186Q) (P17482 171-250 R186Q): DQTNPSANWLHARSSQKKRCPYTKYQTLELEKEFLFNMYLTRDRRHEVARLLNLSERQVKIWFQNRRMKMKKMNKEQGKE
# HOXC9 [14] = target: HOXC9 (Homo sapiens, UniProt P31274 178-260, R222W)
# Chain of HOXC9 (Homo sapiens, UniProt P31274 178-260, R222W) (P31274 178-260 R222W): as the sequence (P31274 178-260) above, with R45W counted along it
# HOXA7 [15] = target: HOXA7 (Homo sapiens, UniProt P31268 116-202)
# Chain of HOXA7 (Homo sapiens, UniProt P31268 116-202) (P31268 116-202): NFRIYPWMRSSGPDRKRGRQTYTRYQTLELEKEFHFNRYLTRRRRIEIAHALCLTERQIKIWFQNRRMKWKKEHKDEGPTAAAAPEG
# HOXA7 [16] = target: HOXA7 (Homo sapiens, UniProt P31268 116-202, W177C)
# Chain of HOXA7 (Homo sapiens, UniProt P31268 116-202, W177C) (P31268 116-202 W177C): as the sequence (P31268 116-202) above, with W62C counted along it
# PAX4 [17] = target: T1, PAX4 (Homo sapiens, UniProt O43316 9-242, R200K)
# T1 sequence: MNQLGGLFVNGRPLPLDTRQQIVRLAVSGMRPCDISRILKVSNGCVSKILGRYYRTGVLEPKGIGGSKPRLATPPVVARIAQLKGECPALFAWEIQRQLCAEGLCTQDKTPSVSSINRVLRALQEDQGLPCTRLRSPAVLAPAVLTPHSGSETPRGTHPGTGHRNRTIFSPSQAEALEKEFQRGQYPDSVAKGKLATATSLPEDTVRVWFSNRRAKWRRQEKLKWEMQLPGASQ
# PRRX1 = PRRX1 (Homo sapiens, UniProt P54821 80-166, F113S)
# Chain of PRRX1 (P54821 80-166 F113S): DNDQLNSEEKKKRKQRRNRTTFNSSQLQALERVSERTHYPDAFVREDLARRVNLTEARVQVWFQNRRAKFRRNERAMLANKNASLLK
# HOXB6 = HOXB6 (Homo sapiens, UniProt P17509 132-218, K202E)
# Chain of HOXB6 (P17509 132-218 K202E): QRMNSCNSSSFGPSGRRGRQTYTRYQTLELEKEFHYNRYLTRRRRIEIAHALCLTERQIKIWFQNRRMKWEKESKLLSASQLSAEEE
# PAX4 [18] = target: T2, PAX4 (Homo sapiens, UniProt O43316 9-242, F177V)
# T2 sequence: T1 sequence with F169V, K192R
# PAX4 [19] = target: T3, PAX4 (Homo sapiens, UniProt O43316 9-242, F177Y)
# T3 sequence: T1 sequence with F169Y, K192R
# PAX4 [20] = target: T4, PAX4 (Homo sapiens, UniProt O43316 9-242, R227W)
# T4 sequence: T1 sequence with K192R, R219W
# ALX3 [21] = target: ALX3 (Homo sapiens, UniProt O95076 139-225, N203S)
# Chain of ALX3 (Homo sapiens, UniProt O95076 139-225, N203S) (O95076 139-225 N203S): as the sequence (O95076 139-225 N203Q) above, with Q65S counted along it
# VAX1 [22] = target: VAX1 (Homo sapiens, UniProt Q5SQQ9 86-172)
# Chain of VAX1 (Homo sapiens, UniProt Q5SQQ9 86-172) (Q5SQQ9 86-172): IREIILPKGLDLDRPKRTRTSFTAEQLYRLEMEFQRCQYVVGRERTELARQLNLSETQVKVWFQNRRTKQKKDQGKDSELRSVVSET
# VAX1 [23] = target: VAX1 (Homo sapiens, UniProt Q5SQQ9 86-172, T142I)
# Chain of VAX1 (Homo sapiens, UniProt Q5SQQ9 86-172, T142I) (Q5SQQ9 86-172 T142I): as the sequence (Q5SQQ9 86-172) above, with T57I counted along it
# VAX1 [24] = target: VAX1 (Homo sapiens, UniProt Q5SQQ9 86-172, K157R)
# Chain of VAX1 (Homo sapiens, UniProt Q5SQQ9 86-172, K157R) (Q5SQQ9 86-172 K157R): as the sequence (Q5SQQ9 86-172) above, with K72R counted along it
# ALX4 = ALX4 (Homo sapiens, UniProt Q9H161 200-286, Q225E)
# Chain of ALX4 (Q9H161 200-286 Q225E): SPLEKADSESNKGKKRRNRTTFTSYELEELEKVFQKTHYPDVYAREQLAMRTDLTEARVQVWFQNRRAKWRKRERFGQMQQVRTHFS
# Chain of HOXC10 (Homo sapiens, UniProt Q9NYD6 254-340) (Q9NYD6 254-340): as the sequence (Q9NYD6 254-340 K271E) above, with E18K counted along it
# Chain of HOXB9 (Homo sapiens, UniProt P17482 171-250, T197M) (P17482 171-250 T197M): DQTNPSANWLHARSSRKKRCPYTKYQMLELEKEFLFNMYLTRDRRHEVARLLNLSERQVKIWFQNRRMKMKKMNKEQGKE
# Chain of HOXB9 (Homo sapiens, UniProt P17482 171-250) (P17482 171-250): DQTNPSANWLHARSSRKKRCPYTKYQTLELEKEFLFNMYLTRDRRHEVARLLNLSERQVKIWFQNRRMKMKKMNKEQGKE
# Chain of HOXC9 (Homo sapiens, UniProt P31274 178-260, K195R) (P31274 178-260 K195R): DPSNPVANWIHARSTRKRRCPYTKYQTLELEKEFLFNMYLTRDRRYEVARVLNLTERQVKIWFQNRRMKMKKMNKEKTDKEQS
sequence,measurement,setting,value
CCATAAAA,binding signal,HOXB9 [1],"10 upbm affinity estimate (log intensity, higher = more binding, comparable within an allelic series)"
same,binding signal,HOXC9 [2],"13.3 upbm affinity estimate (log intensity, higher = more binding, comparable within an allelic series)"
same,binding signal,HOXC10 [3],"13 upbm affinity estimate (log intensity, higher = more binding, comparable within an allelic series)"
same,binding signal,HOXB9 [4],"12.8 upbm affinity estimate (log intensity, higher = more binding, comparable within an allelic series)"
same,binding signal,HOXC9 [5],"13.4 upbm affinity estimate (log intensity, higher = more binding, comparable within an allelic series)"
same,binding signal,ALX3 [6],"8.22 upbm affinity estimate (log intensity, higher = more binding, comparable within an allelic series)"
same,binding signal,HOXD13 [7],"11 upbm affinity estimate (log intensity, higher = more binding, comparable within an allelic series)"
same,binding signal,HOXC9 [8],"13.3 upbm affinity estimate (log intensity, higher = more binding, comparable within an allelic series)"
same,binding signal,HOXD13 [9],"12.3 upbm affinity estimate (log intensity, higher = more binding, comparable within an allelic series)"
same,binding signal,HOXC10 [10],"12.5 upbm affinity estimate (log intensity, higher = more binding, comparable within an allelic series)"
same,binding signal,ALX3 [11],"8.99 upbm affinity estimate (log intensity, higher = more binding, comparable within an allelic series)"
same,binding signal,HOXD13 [12],"12 upbm affinity estimate (log intensity, higher = more binding, comparable within an allelic series)"
same,binding signal,HOXB9 [13],"12.5 upbm affinity estimate (log intensity, higher = more binding, comparable within an allelic series)"
same,binding signal,HOXC9 [14],"11.6 upbm affinity estimate (log intensity, higher = more binding, comparable within an allelic series)"
ATTTATGA,binding signal,HOXB9 [1],"9.81 upbm affinity estimate (log intensity, higher = more binding, comparable within an allelic series)"
same,binding signal,HOXC9 [2],"12.5 upbm affinity estimate (log intensity, higher = more binding, comparable within an allelic series)"
same,binding signal,HOXC10 [3],"12.4 upbm affinity estimate (log intensity, higher = more binding, comparable within an allelic series)"
same,binding signal,HOXB9 [4],"11.8 upbm affinity estimate (log intensity, higher = more binding, comparable within an allelic series)"
same,binding signal,HOXC9 [5],"12.7 upbm affinity estimate (log intensity, higher = more binding, comparable within an allelic series)"
same,binding signal,HOXD13 [7],"10.9 upbm affinity estimate (log intensity, higher = more binding, comparable within an allelic series)"
same,binding signal,HOXC9 [8],"12.6 upbm affinity estimate (log intensity, higher = more binding, comparable within an allelic series)"
same,binding signal,HOXD13 [9],"12 upbm affinity estimate (log intensity, higher = more binding, comparable within an allelic series)"
same,binding signal,HOXC10 [10],"11.7 upbm affinity estimate (log intensity, higher = more binding, comparable within an allelic series)"
same,binding signal,HOXD13 [12],"11.8 upbm affinity estimate (log intensity, higher = more binding, comparable within an allelic series)"
same,binding signal,HOXB9 [13],"11.5 upbm affinity estimate (log intensity, higher = more binding, comparable within an allelic series)"
same,binding signal,HOXC9 [14],"11.1 upbm affinity estimate (log intensity, higher = more binding, comparable within an allelic series)"
CTATAAAC,binding signal,HOXB9 [1],"9.58 upbm affinity estimate (log intensity, higher = more binding, comparable within an allelic series)"
same,binding signal,HOXA7 [15],"9.84 upbm affinity estimate (log intensity, higher = more binding, comparable within an allelic series)"
same,binding signal,HOXB9 [4],"11.5 upbm affinity estimate (log intensity, higher = more binding, comparable within an allelic series)"
same,binding signal,HOXD13 [7],"10.9 upbm affinity estimate (log intensity, higher = more binding, comparable within an allelic series)"
same,binding signal,HOXD13 [9],"12.2 upbm affinity estimate (log intensity, higher = more binding, comparable within an allelic series)"
same,binding signal,HOXD13 [12],"12 upbm affinity estimate (log intensity, higher = more binding, comparable within an allelic series)"
same,binding signal,HOXB9 [13],"11.2 upbm affinity estimate (log intensity, higher = more binding, comparable within an allelic series)"
same,binding signal,HOXA7 [16],"8.92 upbm affinity estimate (log intensity, higher = more binding, comparable within an allelic series)"
ATTAAATA,binding signal,HOXB9 [1],"10.1 upbm affinity estimate (log intensity, higher = more binding, comparable within an allelic series)"
same,binding signal,PAX4 [17],"11.7 upbm affinity estimate (log intensity, higher = more binding, comparable within an allelic series)"
same,binding signal,PRRX1,"11.1 upbm affinity estimate (log intensity, higher = more binding, comparable within an allelic series)"
same,binding signal,HOXB6,"10 upbm affinity estimate (log intensity, higher = more binding, comparable within an allelic series)"
same,binding signal,HOXB9 [4],"11.7 upbm affinity estimate (log intensity, higher = more binding, comparable within an allelic series)"
same,binding signal,ALX3 [6],"8.66 upbm affinity estimate (log intensity, higher = more binding, comparable within an allelic series)"
same,binding signal,HOXC9 [8],"12.5 upbm affinity estimate (log intensity, higher = more binding, comparable within an allelic series)"
same,binding signal,PAX4 [18],"10.8 upbm affinity estimate (log intensity, higher = more binding, comparable within an allelic series)"
same,binding signal,PAX4 [19],"11.1 upbm affinity estimate (log intensity, higher = more binding, comparable within an allelic series)"
same,binding signal,HOXB9 [13],"11.5 upbm affinity estimate (log intensity, higher = more binding, comparable within an allelic series)"
same,binding signal,HOXC9 [14],"11.1 upbm affinity estimate (log intensity, higher = more binding, comparable within an allelic series)"
same,binding signal,PAX4 [20],"11 upbm affinity estimate (log intensity, higher = more binding, comparable within an allelic series)"
same,binding signal,ALX3 [21],"8.86 upbm affinity estimate (log intensity, higher = more binding, comparable within an allelic series)"
CTGCTCCC,binding signal,HOXB9 [1],"8.68 upbm affinity estimate (log intensity, higher = more binding, comparable within an allelic series)"
same,binding signal,HOXC10 [3],"10.1 upbm affinity estimate (log intensity, higher = more binding, comparable within an allelic series)"
same,binding signal,HOXB9 [4],"8.67 upbm affinity estimate (log intensity, higher = more binding, comparable within an allelic series)"
same,binding signal,HOXC10 [10],"10.1 upbm affinity estimate (log intensity, higher = more binding, comparable within an allelic series)"
same,binding signal,VAX1 [22],"7.16 upbm affinity estimate (log intensity, higher = more binding, comparable within an allelic series)"
same,binding signal,HOXB9 [13],"8.65 upbm affinity estimate (log intensity, higher = more binding, comparable within an allelic series)"
same,binding signal,VAX1 [23],"7.2 upbm affinity estimate (log intensity, higher = more binding, comparable within an allelic series)"
same,binding signal,VAX1 [24],"7.01 upbm affinity estimate (log intensity, higher = more binding, comparable within an allelic series)"
GGTCCCGA,binding signal,HOXB9 [1],"8.6 upbm affinity estimate (log intensity, higher = more binding, comparable within an allelic series)"
same,binding signal,HOXC9 [2],"9.69 upbm affinity estimate (log intensity, higher = more binding, comparable within an allelic series)"
same,binding signal,HOXB9 [4],"8.47 upbm affinity estimate (log intensity, higher = more binding, comparable within an allelic series)"
same,binding signal,HOXC9 [5],"9.62 upbm affinity estimate (log intensity, higher = more binding, comparable within an allelic series)"
same,binding signal,HOXC9 [8],"9.59 upbm affinity estimate (log intensity, higher = more binding, comparable within an allelic series)"
same,binding signal,HOXB9 [13],"8.44 upbm affinity estimate (log intensity, higher = more binding, comparable within an allelic series)"
same,binding signal,HOXC9 [14],"9.74 upbm affinity estimate (log intensity, higher = more binding, comparable within an allelic series)"
AATAAAAC,binding signal,HOXB9 [1],"9.76 upbm affinity estimate (log intensity, higher = more binding, comparable within an allelic series)"
same,binding signal,HOXC10 [3],"12.3 upbm affinity estimate (log intensity, higher = more binding, comparable within an allelic series)"
same,binding signal,ALX4,"10.6 upbm affinity estimate (log intensity, higher = more binding, comparable within an allelic series)"
same,binding signal,HOXB9 [4],"11.8 upbm affinity estimate (log intensity, higher = more binding, comparable within an allelic series)"
same,binding signal,HOXD13 [7],"10.9 upbm affinity estimate (log intensity, higher = more binding, comparable within an allelic series)"
same,binding signal,HOXD13 [9],"11.9 upbm affinity estimate (log intensity, higher = more binding, comparable within an allelic series)"
same,binding signal,HOXC10 [10],"11.7 upbm affinity estimate (log intensity, higher = more binding, comparable within an allelic series)"
same,binding signal,HOXD13 [12],"11.6 upbm affinity estimate (log intensity, higher = more binding, comparable within an allelic series)"
same,binding signal,HOXB9 [13],"11.5 upbm affinity estimate (log intensity, higher = more binding, comparable within an allelic series)"
same,binding signal,HOXC9 [14],"11.2 upbm affinity estimate (log intensity, higher = more binding, comparable within an allelic series)"
